Assay outcomes deposited in PubChem by Broad Institute.
Only a selection was taken, and hits are over-represented in it overall.
Tg IFNy HTS: T. gondii growth inhibition with IFN-gamma, primary screen, cell-based | Toxoplasma gondii growth in IFN-gamma-treated host cells; hits give low values | activity change, negative = inhibition, % (no concentration beside the values) | actives 3.8% (n = 69,000) | AID 1259416, 2018; in the data active means activity change below about -70%, passing the limit was not always enough;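 further: host cells are HeLa cells infected with Toxoplasma gondii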
An asterisk follows results filed as active.

`CCCCNc1nc(-c2nnc(-c3ccc(C)cc3)o2)nc2ccccc12` gave Tg IFNy HTS -40.
`COc1ccccc1NC(=O)Cn1ncc2c(N3CCN(c4ccccn4)CC3)ncnc21` gave Tg IFNy HTS -11.
CCc1ccc2oc(=O)cc(CN3CCN(Cc4nc(-c5cccc(C)c5)oc4C)CC3)c2c1 was read as Tg IFNy HTS 17.
Screening CC1CCN(S(=O)(=O)c2ccc3c(c2)CCC(=O)N3CC(=O)NCc2ccc3c(c2)OCO3)CC1 returned Tg IFNy HTS -27.
CC(=O)Nc1ccc(S(=O)(=O)N2CCC3(CC2)Nc2cc(C)ccc2-n2cccc23)cc1 was read as Tg IFNy HTS 13.
For CCn1c(C2CCCN(C(=O)CC34CC5CC(CC(O)(C5)C3)C4)C2)n[nH]c1=O (centres undefined) the results were Tg IFNy HTS 2.
Cc1nc2ccc(CC(=O)NCc3nc(C4CCCCC4)no3)cc2[nH]1 was read as Tg IFNy HTS -2.
Screening O=C(Nc1ccn(Cc2ccc(Cl)cc2Cl)n1)c1ccc(F)cc1 returned Tg IFNy HTS -97*.
For Cc1cc(Nc2ccccn2)cc(C2CCCN(C(=O)c3n[nH]c4c3CCCCCC4)C2)n1 (centres undefined) the results were Tg IFNy HTS -86*.
For CCN1CCn2c(-c3ccccc3)cnc2C12CCN(C(=O)Cc1ccccn1)CC2 the results were Tg IFNy HTS 5.
`COC(=O)c1sc(-c2cccs2)cc1NS(=O)(=O)c1ccsc1C(=O)OC` gave Tg IFNy HTS -85*.
Screening COc1ccc(NC(=O)Cn2ncc3c(N4CCN(c5ccccn5)CC4)ncnc32)cc1Cl returned Tg IFNy HTS 120.
For Cc1nc2nc(CC(=O)N3CCN(c4ccccc4)CC3)nn2c(C)c1Cl the results were Tg IFNy HTS 20.
For Cc1nc(C(F)(F)F)ccc1C(=O)Sc1ccc(F)cc1 the results were Tg IFNy HTS -1.
Screening Cc1ccc(S(=O)(=O)NCCc2csc(-c3ccc(Cl)cc3)n2)cc1 returned Tg IFNy HTS -65.
Screening Cc1cc(C)nc(CN(C)C(=O)c2ccccc2C2CCNC2)c1 (centres undefined) returned Tg IFNy HTS -2.
Cc1cc(C)n(-c2ccc(C(=O)NCCc3cc(Cl)c4c(c3)OCCO4)cc2)n1 was read as Tg IFNy HTS -22.
For CC(=O)N1CCC(C(=O)NCc2ccccc2)(N(Cc2cccc(Cl)c2)C(=O)c2ccc(C)cc2)CC1 the results were Tg IFNy HTS -48.
Screening CCCS(=O)(=O)N1Cc2nccn2CC(Cn2cccn2)C1 (centres undefined) returned Tg IFNy HTS -40.
For COCCn1nnnc1C(c1cccs1)N1CCN(c2cc(C)ccc2C)CC1 (centres undefined) the results were Tg IFNy HTS -95*.
For CC(=O)O[C@@H]1CC2C(C)(C)[C@H](O)CC[C@]2(C)C2CC[C@@]3(C)[C@H](c4ccoc4)OC(=O)C4OC43[C@@]21C (some centres undefined) the results were Tg IFNy HTS -71*.
`O=C(Cn1ncc2c(N3CCCCCC3)ncnc21)Nc1ccccc1F` gave Tg IFNy HTS 49.
For COc1cccc(CNC(=O)c2nc(Nc3ccc(C)cc3)c3ccccc3n2)c1 the results were Tg IFNy HTS -101*.
CC(C)Oc1ccc(CNC(=O)c2nc(N3CCOCC3)c3ccccc3n2)cc1 was read as Tg IFNy HTS -79*.
Screening CCCCC(=O)Nc1ccc(NC(=O)CN2CCCC2)cc1 returned Tg IFNy HTS 3.
For N#Cc1cc(CN2C[C@@H](C(=O)NCc3ccco3)[C@@H]3OCC[C@H]32)ccc1F the results were Tg IFNy HTS -1.
O=C(OCc1ccc(Cl)cc1Cl)c1ccc2ccccc2n1 was read as Tg IFNy HTS 45.
`COc1ccc(-c2nc3c(s2)CN(S(=O)(=O)c2cc(C)cc(C)c2)CC3)cc1` gave Tg IFNy HTS -116*.
For O=C(NCc1cccnc1)[C@@]12COC[C@@H]1CN(c1ncccn1)C2 the results were Tg IFNy HTS -1.
For Cc1cc(C(=O)Nc2ccc(S(N)(=O)=O)cc2)no1 the results were Tg IFNy HTS -87*.
Screening Cc1ccccc1C(=O)N1CCN(Cc2ccccc2)CCC1=O returned Tg IFNy HTS -56.
Cc1nc(C)c(CC(=O)N(C)Cc2ccc(C)o2)c(=O)[nH]1 was read as Tg IFNy HTS 2.
For CCCCN(C)C(=O)c1cc(-c2cnc(N3CCOCC3)nc2)cn1C the results were Tg IFNy HTS -7.
`CN(C)CCCNC(=O)c1cc(-c2cnc(-c3ccccc3)nc2)cn1C` gave Tg IFNy HTS -29.
Screening COCCN1Cc2ccnn2CC(COCc2cccnc2)C1 (centres undefined) returned Tg IFNy HTS 1.
O=C(Nc1c(C(=O)NCc2cccnc2)[nH]c2ccccc12)c1ccc(Cl)cc1 was read as Tg IFNy HTS -56.
For O=S(=O)(NCC1CCCO1)c1ccc(S(=O)(=O)n2cnc3ccccc32)cc1 (centres undefined) the results were Tg IFNy HTS 22.
Screening CCc1ccc(CN2CC[C@@H](c3sccc3C)[C@H](O)C2)nc1 returned Tg IFNy HTS -35.
`COc1ccc(CN(C)C[C@H]2OCCCC[C@H](C)Oc3ccc(NC(=O)C4CCCCC4)cc3C(=O)N([C@@H](C)CO)C[C@@H]2C)cc1` gave Tg IFNy HTS 271.
For C[C@H](NC(=O)C[C@H]1CC[C@H]2[C@@H](COc3ccc(NS(=O)(=O)c4ccc(Cl)cc4)cc3C(=O)N2C)O1)c1ccccc1 the results were Tg IFNy HTS -37.
`O=C(c1ccncc1)N1CCc2c([nH]c3ccccc23)C1c1ccc(Cl)cc1` (centres undefined) gave Tg IFNy HTS -88*.
Cn1cc(C(=O)NC2CCN(CC(c3ccccc3)C3CCCCC3)CC2)ccc1=O (centres undefined) was read as Tg IFNy HTS 32.
Screening CCOc1ccccc1C(=O)NCCc1sc(-c2cccc(F)c2)nc1C returned Tg IFNy HTS -28.
For O=C(O)c1ccc(C2CCN(Cc3nc4ccccc4[nH]3)C2)cc1 (centres undefined) the results were Tg IFNy HTS 0.
For Cc1ccc(Nc2nc(-c3nnc(-c4ccc(C)cc4)o3)nc3ccccc23)cc1 the results were Tg IFNy HTS 42.
For Cn1cc(N2CC3(CCN(CCO)C3)CC2=O)cn1 (centres undefined) the results were Tg IFNy HTS -87*.
`Cc1cc(-c2snnc2C2CCN(C(=O)c3c(F)cccc3Cl)CC2)on1` gave Tg IFNy HTS 1.
For COC(=O)[C@H](Cc1ccccc1)NC(=O)[C@@H](N)CC(=O)O the results were Tg IFNy HTS 16.
`Cc1ccc(C(=O)N2CCc3c([nH]c4ccccc34)C2c2ccc(C)cc2)cc1` (centres undefined) gave Tg IFNy HTS inactive.
`CC(C)CN1C[C@]23CN(C(=O)C4CCC4)C[C@@H](C[C@H]2S1(=O)=O)O3` gave Tg IFNy HTS 2.
For COC(=O)c1ccc(S(=O)(=O)NCc2csc3ccc(Cl)cc23)n1C the results were Tg IFNy HTS -57.
Screening COc1ccc(C2N(c3ccc(C)cc3)CCN2c2ccc(C)cc2)cc1OC returned Tg IFNy HTS 54.
For CCC(=O)Nc1c(C)ccc2nsnc12 the results were Tg IFNy HTS 8.
